Results from publication PMC5540273 (PLoS ONE, 2017).

What was measured:
Settings in all cases: concentration: 1 μM, replicates: in singlicate; n = 1
CSNK1G1 = tested on: CSNK1G1
CSNK1G2 = tested on: CSNK1G2
CSNK1G3 = tested on: CSNK1G3
CSNK2A1 = tested on: CSNK2A1
CSNK2A2 = tested on: CSNK2A2
CTK = tested on: T1, CTK
T1 construct: gene MATK

DAPK1 = tested on: DAPK1
DAPK2 = tested on: DAPK2
DAPK3 = tested on: DAPK3
DCAMKL1 = tested on: T2, DCAMKL1
T2 construct: gene DCLK1

DCAMKL2 = tested on: T3, DCAMKL2
T3 construct: gene DCLK2

DCAMKL3 = tested on: T4, DCAMKL3
T4 construct: gene DCLK3

DDR1 = tested on: DDR1
DDR2 = tested on: DDR2
DLK = tested on: T5, DLK
T5 construct: gene MAP3K12

DMPK2 = tested on: T6, DMPK2
T6 construct: gene CDC42BPG

DMPK = tested on: DMPK
DRAK1 = tested on: T7, DRAK1
T7 construct: gene STK17A

DRAK2 = tested on: T8, DRAK2
T8 construct: gene STK17B

DYRK1A = tested on: DYRK1A
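Further: KINOMEscan kinase panel screen.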

SMILES | %Inh (CSNK1G1) [%] | %Inh (CSNK1G2) [%] | %Inh (CSNK1G3) [%] | %Inh (CSNK2A1) [%] | %Inh (CSNK2A2) [%] | %Inh (CTK) [%] | %Inh (DAPK1) [%] | %Inh (DAPK2) [%] | %Inh (DAPK3) [%] | %Inh (DCAMKL1) [%] | %Inh (DCAMKL2) [%] | %Inh (DCAMKL3) [%] | %Inh (DDR1) [%] | %Inh (DDR2) [%] | %Inh (DLK) [%] | %Inh (DMPK2) [%] | %Inh (DMPK) [%] | %Inh (DRAK1) [%] | %Inh (DRAK2) [%] | %Inh (DYRK1A) [%]
Cc1ccc(NC(=O)c2ccc(Cl)c(Cl)c2)cc1-c1ccc(C(=O)Nc2ccncc2)cc1 [GSK1398460] | 12 | 16 | 36 | 0 | 2 | 0 | 11 | 0 | 18 | 22 | 10 | 17 | 100 | 69 | 0 | 0 | 0 | 0 | 3 | 14
Cl.O=C(Nc1ccc(Oc2ccc3[nH]c(NC(=O)c4ccco4)nc3c2)cc1)Nc1cc(C(F)(F)F)ccc1F [GW683134] | 0 | 0 | 7 | 9 | 0 | 6 | 3 | 0 | 20 | 19 | 7 | 0 | 100 | 95.7 | 22 | 0 | 0 | 0 | 0 | 13
Cc1ccc(NC(=O)c2ccnc(N3CCCCC3)c2)cc1-c1ccc(C(=O)NCC2CC2)cc1 [GW775610] | 0 | 20 | 0 | 0 | 0 | 25 | 100 | 0 | 12 | 0 | 0 | 4 | 99 | 93.6 | 5 | 0 | 0 | 0 | 0 | 40
Cl.Cl.NCC(NC(=O)c1cc(-c2cccnc2)c(-c2ccnc3[nH]ccc23)s1)c1ccccc1 (centres unmarked) [GSK1323434] | 39 | 63 | 68 | 32 | 40 | 0 | 59 | 21 | 27 | 21 | 9 | 0 | 11 | 55 | 34 | 51 | 79 | 19 | 0 | 48
CCNc1nccc(-c2c(-c3ccc(F)cc3)ncn2C2CCN(C)CC2)n1 | 7 | 1 | 0 | 44 | 17 | 100 | 24 | 15 | 10 | 13 | 0 | 5 | 70 | 4 | 0 | 8 | 0 | 16 | 0 | 0
COC(=O)Nc1nc2ccc(Oc3ccc(NC(=O)Nc4cc(C(F)(F)F)ccc4F)cc3)cc2[nH]1.Cl [GW654607] | 0 | 0 | 24 | 0 | 2 | 0 | 2 | 0 | 11 | 16 | 0 | 36 | 100 | 94.2 | 13 | 9 | 0 | 0 | 1 | 13
CN(c1ccc(F)c(NC(=O)c2cccc(OC(C)(C)C#N)c2Cl)c1)c1ccc2nc(NC(=O)C3CC3)sc2n1 | 0 | 12 | 0 | 35 | 10 | 13 | 4 | 0 | 4 | 0 | 0 | 0 | 100 | 97 | 2 | 14 | 0 | 0 | 0 | 0
O=C(Nc1n[nH]c2cc(-c3cccs3)ccc12)C1CC1 [SB-731284] | 0 | 0 | 0 | 62 | 80 | 45 | 12 | 2 | 3 | 12 | 3 | 0 | 10 | 23 | 26 | 0 | 0 | 14 | 12 | 15
CCOc1nccc(-c2c(-c3ccc(F)cc3)ncn2C2CCNCC2)n1 [SB-249175] | 0 | 32 | 0 | 56 | 65 | 0 | 0 | 0 | 0 | 25 | 24 | 10 | 0 | 7 | 0 | 75 | 15 | 0 | 0 | 1
COc1cc(Nc2nccc(N3CCC(NC(=O)Nc4ccc5c(c4)OCO5)C3)n2)cc(OC)c1OC (centres unmarked) [GSK1379766] | 10 | 0 | 4 | 4 | 16 | 0 | 5 | 0 | 7 | 7 | 7 | 0 | 0 | 6 | 53 | 10 | 0 | 0 | 4 | 12
